# Assay results taken from ChEMBL document CHEMBL1857833, “Screening and optimization of specific chemical series against human African Trypanosomiasis (HAT)”.
# Screen size: about 4,400 compounds; about 390 (8.9%) showed an effect of 50% or more. The sample holds strong results, similar compounds and a random draw of the others, so the mix is not that of the screen.
# System: Trypanosoma brucei
# Assay: DNDI: Inhibition of Human African Trypanosomiasis, SBRI 427, in vitro at 2 ug.mL-1
# Format: functional
row,SMILES,% inhibition [%]
1,COc1ccc(Oc2nc(C)ccc2/C(=N/O)NCc2ccccc2F)cc1,-6
2,Cc1ccc(C)c(N2CCN(Cc3coc(-c4ccc(OC(F)(F)F)cc4)n3)CC2)c1,33
3,O/N=C(\NCc1ccccc1F)c1cccnc1OCC(F)(F)F,-12
4,Clc1ccc(-c2nc(CN3CCN(c4ncccn4)CC3)co2)c(Cl)c1,58
5,CC1CCC(N/C(=N\O)c2cccnc2Oc2ccc(-n3cncn3)cc2)CC1 (stereo not given),98
6,Fc1ccccc1-c1nc(CNCC(F)(F)C(F)(F)F)co1,21
7,COc1cc(-c2nc(CN3CCC4CCCCC4C3)co2)cc(OC)c1OC (stereo not given),-10
8,Cc1ccc(/C(=N/O)N(C)Cc2ccco2)c(Oc2cc(Cl)ccc2Cl)n1,13
9,COc1ccc(-c2nc(CNC3CCN(Cc4ccccc4)CC3)co2)cc1,97
10,Cc1cc(C)cc(CN/C(=N\O)c2ccnc(Oc3cccc(F)c3)c2)c1,11
11,CCC(CC)N/C(=N\O)c1ccc(Oc2c(F)c(F)cc(F)c2F)nc1,19
12,COc1cc(C)ccc1Oc1nc(C)ccc1/C(=N/O)NCc1ccccc1,99
13,CN(C)CCCNCc1coc(-c2ccc(F)cc2)n1,73
14,CSc1ccc(Oc2ncccc2/C(=N/O)NCc2cccnc2)cc1C,10
15,COCC(C)N/C(=N\O)c1cccnc1OCC(C)C (stereo not given),5
16,CCOC(=O)C1CCCN(Cc2coc(-c3ccc(Br)cc3)n2)C1 (stereo not given),0
17,CC(C)(C)COc1ncccc1/C(=N/O)NCCN1CCOCC1,6
18,CCCCNCc1coc(-c2ccc(C(C)(C)C)cc2)n1,99
19,C1=CCN(Cc2coc(-c3ccco3)n2)CC1,30
20,Cc1ccc(/C(=N/O)N2CCCC2C)c(Oc2cccc(C(C)C)c2)n1 (stereo not given),0
21,CSc1ccc(Oc2ccc(/C(=N/O)NC3CCC(C)CC3)cn2)cc1 (stereo not given),81
22,NCCc1cn(Cc2coc(-c3ccccc3F)n2)cn1,40

row,SMILES,% inhibition [%]
1,COc1ccc(Oc2ncccc2/C(=N/O)Nc2ccccc2)cc1,-9
2,N/C(=N\O)c1ccc(Oc2cccc3c2CCCC3)nc1,19
3,COc1ccc(Oc2cc(/C(=N/O)NCc3ccncc3)ccn2)cc1,9
4,COc1cc(C)ccc1Oc1nc(C)ccc1/C(=N/O)NCc1ccccn1,-7
5,Cc1ccc(/C(=N/O)NCCN2CCCC2)c(Oc2cccc(F)c2)n1,-3
6,Cc1ccc(/C(=N/O)Nc2ccc(C(C)C)cc2)c(Oc2cccc(F)c2)n1,16
7,Cc1ccc(/C(=N/O)NCC2CCCCC2)c(Oc2cc(Cl)ccc2Cl)n1,51
8,CC(=O)c1ccc(N2CCN(Cc3coc(-c4ccccc4Cl)n3)CC2)cc1,-7
9,Cc1ccc(C(C)C)c(Oc2cc(/C(=N/O)Nc3ccc(C(C)C)cc3)ccn2)c1,21
10,Cc1ccc(/C(=N/O)NCc2c(F)cccc2F)c(Oc2cc(Cl)ccc2Cl)n1,35
11,Cc1cccc(-c2nc(Cn3cc(-c4ccccc4)c(C)n3)co2)c1,-11
12,O=Cc1nccn1Cc1coc(-c2ccc(F)cc2)n1,-8
13,O/N=C(/c1cccnc1Oc1ccc(F)cc1)N1Cc2ccccc2C1,4
14,O/N=C(/c1ccnc(Oc2ccc(Cl)cc2)c1)N1CCCCCC1,18
15,COCC(C)N/C(=N\O)c1cccnc1Oc1ccc(C(C)C)cc1 (stereo not given),99
16,CCOc1ccc(-c2nc(CN(C)CC#N)co2)cc1,4
17,Cc1ccc(/C(=N/O)NCc2cccnc2)c(Oc2cccc(F)c2)n1,5
18,COc1cccc(Oc2ccc(/C(=N/O)N3CCN(c4ccccc4)CC3)cn2)c1,-6
19,COc1ccc(Oc2nc(C)ccc2/C(=N/O)NCc2cccc(OC)c2)cc1,25
20,CN(/C(=N\O)c1ccc(Oc2cccc3ccccc23)nc1)C1CCCCC1,25
21,COc1ccc(Oc2ncccc2/C(=N/O)NCc2ccccc2OC)cc1,94
22,COc1cc(C)ccc1Oc1nc(C)ccc1/C(=N/O)NCC(C)(C)C,99

row,SMILES,% inhibition [%]
1,COc1ccccc1CN/C(=N\O)c1ccc(C)nc1OCc1cccc(F)c1,-8
2,COc1cccc(-c2nc(Cn3nc(N)cc3C)co2)c1,18
3,Cc1ccccc1-c1nc(CNC[C@@H]2CCCO2)co1,-1
4,COc1ccc(CCN(C)Cc2coc(-c3cc(OC)c(OC)c(OC)c3)n2)cc1OC,9
5,Cc1cccc(Oc2nc(C)ccc2/C(=N/O)N2CCN(c3ccc(F)cc3)CC2)c1,12
6,CN(/C(=N\O)c1cccnc1OCc1cccc(F)c1)c1ccccc1,98
7,Fc1ccc(-c2nc(CNCc3ccccc3C(F)(F)F)co2)cc1,18
8,CN(Cc1coc(-c2ccccc2Cl)n1)C1CCN(Cc2ccccc2)C1 (stereo not given),-15
9,CCOc1ccccc1-c1nc(Cn2nc(N)cc2C)co1,5
10,O/N=C(\NCc1cccs1)c1ccc(Oc2c(F)c(F)cc(F)c2F)nc1,1
11,CCC(C)(C)N/C(=N\O)c1ccc(C)nc1Oc1cc(C)cc(C)c1,24
12,Cc1ccc(CN/C(=N\O)c2cccnc2Oc2cc(Cl)ccc2Cl)o1,100
13,CCc1ccc(Oc2ccc(/C(N)=N/O)cn2)cc1,20
14,Cc1ccc(/C(=N/O)NC2CCCC2)c(Oc2ccc(F)cc2)n1,23
15,Cc1ccc(Oc2cc(/C(=N/O)N3CCCCC3)ccn2)c2c1CCC2,19
16,C=CCc1ccc(Oc2ccc(/C(=N/O)NCc3ccc(OC)cc3)cn2)c(OC)c1,10
17,Cc1ccccc1CNCc1coc(-c2ccc(O)cc2)n1,1
18,COc1cccc(CNCc2coc(-c3ccc(Cl)cc3Cl)n2)c1OC,6
19,CCN(CC)CCN(CC)Cc1coc(-c2ccccc2C)n1,5
20,Cc1ccc(/C(=N/O)NCc2ccccc2C)c(Oc2cccc(C(C)C)c2)n1,2
21,CCCCN(C)Cc1coc(-c2ccc(OC)cc2)n1,9
